Unmarked numbers belong to inactive results.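 How the source made its calls: active = AUC reduced over 20% with Padj below 0.05 in at least 2 of 3 replicates; inactive = otherwise.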
tested on: Lactobacillus gasseri; assay: growth AUC relative to DMSO control (median of replicates) (fraction); higher = more growth (less inhibition), active = hit call of the paper; conditions: 20 µM; 24 h
Summary of the method: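 Starting at OD600 0.05, gut bacterial monocultures in mGAM were grown anaerobically at 37 °C with 20 µM compound (1% DMSO) under pierced gas-permeable seals. OD600 was read every hour for 24 h, and the lowest OD of each curve was set to 0. Area under the growth curve was normalised to the plate median of solvent-only wells, or to row and column medians on the industrial chemical plate, and the median of three biological replicates grown on separate days is given.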

Compared with `N#Cc1cc(Cl)c(O)c(Cl)c1`, `COC(=O)c1c(Cl)ccc(Cl)c1OC` is lower in “growth AUC” value: 1.17 for the first, 0.979 for the second.

Going from `CCc1cccc(C)c1N(C(=O)C(=O)O)C(C)COC` (centres undefined) to `CCOCN(C(=O)C(=O)O)c1c(C)cccc1CC`, the “growth AUC” value rises from 0.977 to 0.989.

Compared with `CCC([O-])=C1C(=O)CC(C(=O)[O-])CC1=O.[Ca+2]` (centres undefined), `CCOC(=O)/C(Cl)=C/c1cc(N2C(=O)C3=C(CCCC3)C2=O)ccc1Cl` is higher in “growth AUC” value: 1.06 for the first, 1.1 for the second.

First: COC1CCC2(CC1)NC(=O)C(c1cc(C)ccc1C)C2O (centres undefined)
Second: CCN(CC)C(=O)c1cccc(C)c1
The “growth AUC” value of the first is higher: 0.99 for the first, 0.966 for the second.

Going from `NC(=O)c1nn(-c2c(Cl)cc(C(F)(F)F)cc2Cl)c(N)c1S(=O)C(F)(F)F` (centres undefined) to `N#Cc1ccc(CC(=NNC(=O)Nc2ccc(OC(F)(F)F)cc2)c2cccc(C(F)(F)F)c2)cc1` (mixture of isomers), the “growth AUC” value rises from 0.937 to 1.15.

First: Cc1nn(C)c(F)c1C(=O)Nc1ccccc1C(C)CC(C)C (centres undefined)
Second: Cn1cc(C(=O)Nc2ccccc2-c2cc(F)c(F)c(F)c2)c(C(F)F)n1
The “growth AUC” value of the first is higher: 1.03 for the first, 0.995 for the second.

Going from `CCOC(=O)c1nc(C(Cl)(Cl)Cl)n(-c2ccc(Cl)cc2Cl)n1` to `CCOCOc1ccc(C(=O)Nc2cccc(Cl)c2Cl)cc1`, the “growth AUC” value rises from 1.02 to 1.05.

First: CCCCOCN(C(=O)CS(=O)(=O)[O-])c1c(CC)cccc1CC.[Na+]
Second: CCc1cccc(CC)c1N(COC)C(=O)CS(=O)(=O)[O-].[Na+]
The “growth AUC” value of the first is lower: 0.914 for the first, 1.05 for the second.

Compared with `CCN(CC)c1nc(C)cc(=O)[nH]1`, `CCNc1nc(NCC)nc(OC)n1` is lower in “growth AUC” value: 0.998 for the first, 0.921 for the second.

First: CC(C)CNC(=O)N1CCNC1=O
Second: COC(=O)c1ccccc1S(=O)(=O)NC(=O)n1nc(OCC(C)O)n(C)c1=O (centres undefined)
The “growth AUC” value of the first is higher: 1.05 for the first, 1.01 for the second.

Compared with `CCCNCCOc1c(Cl)cc(Cl)cc1Cl`, `Cc1cc(C)cc(OCC(C)Nc2nc(N)nc(C(C)(C)F)n2)c1` (centres undefined) is higher in “growth AUC” value: 0.953 for the first, 0.974 for the second.

Compared with `CCCCCCCC/C=C\CCCCCCCCCCCC(=O)O`, `CCc1nc2ncnn2c(N)c1CCCC(=O)O.Cl` is lower in “growth AUC” value: 0.979 for the first, 0.975 for the second.

First: S=C([S-])NCCNC(=S)[S-].S=C([S-])NCCNC(=S)[S-].[Mn+2].[Zn+2]
Second: COC(=O)c1ccc(C(=O)OC)cc1
The “growth AUC” value of the first is higher: 1.03 for the first, 0.981 for the second.

First: CCOc1ccc(C2(C(=O)OC(C#N)c3cccc(Oc4ccccc4)c3)CC2(Cl)Cl)cc1 (centres undefined)
Second: c1ccc2cc3ccccc3cc2c1
The “growth AUC” value of the first is lower: 0.848 for the first, 0.914 for the second.

First: O=c1cccc2n1CCn1c-2cccc1=O
Second: c1ccc2c(c1)Cc1ccccc1-2
The “growth AUC” value of the first is lower: 0.982 for the first, 1.05 for the second.

Compared with `NC(Cn1cncn1)C(=O)O` (centres undefined), `O=C(O)Cc1c[nH]c2ccccc12` is higher in “growth AUC” value: 0.999 for the first, 1.22 for the second.

Compared with `C=O`, `NS(=O)(=O)[O-].[NH4+]` is lower in “growth AUC” value: 1.04 for the first, 0.996 for the second.

Going from `N#Cc1c(N)nc(NC2CC2)nc1N` to `C#CCN(C)c1c(C#N)cnn1-c1nn2c(c1Cl)CCCC2`, the “growth AUC” value rises from 0.939 to 1.05.

Going from `Cc1cc(C)cc(O)c1` to `CCSc1nc(NC(C)C)nc(NC(C)C)n1`, the “growth AUC” value rises from 1.01 to 1.03.

In the case of `O.O=C(Nc1ccc(Cl)c(Cl)c1)Nc1cc(Cl)ccc1Oc1ccc(Cl)cc1S(=O)(=O)[O-].[Na+]`, the “growth AUC” value is reported as 0.0949 (active).

Source: the supplement of paper PMC12669032
